# aSyn UTR act: Activators working through SNCA 5'UTR binding (MLPCN). alpha-synuclein 5'UTR reporter, activators screen. activity score, % (tested at 7.5 µM), hits read low. 300,000 compounds, 7.1% hits; in the data active means activity score below about -60%
# * hit, by the source's call. Not all results are given here.
SMILES,aSyn UTR act
O=[N+]([O-])c1[nH]cnc1/C=C/c1ccccc1,-65*
O=C(NC1CCCC1)C1CC(c2ccc(F)cc2)=NO1 (stereo not given),-108*
O/C(=C\c1ccc2ccccc2n1)c1ccncc1,-69*
Cc1nn(-c2ccc(N3CCCCC3)nn2)c(C)c1CCC(=O)Nc1cc(F)ccc1F,-65*
CC(C)c1ccc(/C=N/N2CCCCC2)cc1,-143*
Cc1ccc(C(=O)CC(=O)c2cc(Cl)ccc2O)cc1,-151*
COC(=O)/C=C1\C(=O)N(c2nc3ccc(OC)cc3s2)C(=S)N1c1ccc(F)cc1,-69*
COc1cccc(Nc2ncnc3c2cnn3-c2cccc(C)c2)c1,-137*
CC(=O)c1sc(NC(=O)c2ccc(Cl)cc2)nc1C,-108*
COc1ccc2c(=O)c3c(=O)n(-c4ccccc4)c(-c4ccco4)nc3oc2c1,-96*
CC(=O)Nc1cccc(/C(C)=N/Nc2nc3ccccc3s2)c1,-224*
COc1ccccc1NC(NC(=O)c1ccco1)C(=O)c1ccccc1 (stereo not given),-85*
COc1ccc(C(=O)Nc2ccc(Cl)c(Cl)c2)c(OC)n1,-104*
CCOC(=O)C1CCCN(C(=O)CCc2nnc(-c3ccc(C(C)=O)s3)o2)C1 (stereo not given),-134*
Cc1ccc(NC(=O)c2cc(C)n(-c3ccccc3)c2C)cc1,106
CCc1ccc(NC(=S)NCc2ccccc2)cc1,-90*
Cc1ccc(SCCN2CCC(C)CCC2=O)cc1 (stereo not given),-153*
CN(C)S(=O)(=O)c1cccc(C(=O)Nc2cc(Cl)ccc2O)c1,-87*
Cc1ccccc1NCc1nc2ccccc2n1C,-126*
COCCNC(=O)Cn1nc(-c2ccccc2OC)ccc1=O,-62*
COc1cccc(-c2nnc(NC(=O)c3ccco3)s2)c1,-97*
CCOc1cccc(OCCCOc2ccccc2)c1,-76*
CC(=O)N1CCC(=NNC(=O)c2cccs2)CC1,-115*
O=C(NNc1c2ccccc2nc2ccccc12)c1ccc(Cl)cc1,-80*
COc1ccc(OCC(=O)Nc2ccccc2Cl)cc1,-111*
SMILES,aSyn UTR act
O=C(Cn1cccc1C(=O)c1ccccc1)NCc1ccccc1Cl,-74*
O=C(N/N=C/c1ccc(F)cc1)c1sccc1OCc1ccc(F)cc1,-94*
c1ccc2c(c1)NC1(CCCCCC1)n1c-2nc2ccccc21,-142*
CCCCOc1ccc(-c2ncc(C(=O)O)c(C)n2)cc1,-123*
CCOc1ccc(NC(=O)c2cnc3scc(C)n3c2=O)cc1,-104*
CCN(CC)CCCNc1nc2cc(OC)c(OC)cc2c2nc(-c3ccccc3)nn12,-76*
C/[N+]([O-])=C/c1c(OCc2ccccc2)ccc2ccccc12,-91*
CCOC(=O)c1cnc(SCc2ccc(C)cc2)nc1N,-179*
Cc1nc(NC(=O)c2cc3c(s2)CCCCC3)sc1C(=O)N(C)C,-175*
O=C(NCC1CC1)Nc1ccc(Cl)cc1,-79*
C=C(C)CNC(=S)N/N=C/c1ccc(N2CCOCC2)cc1,-64*
N#Cc1cc2c([nH]c1=S)CCCCCC2,-71*
CCn1c(C)nc2cc(C(=O)N/N=C(\C)c3ccc(OC)cc3O)ccc21,84
C=CCOc1c(OC)cc(/C=N/Nc2cccc(C(=O)O)c2)c(Br)c1Br,-177*
COc1ccc(OCC(=O)Nc2cccc(-c3nc4ccccc4o3)c2)cc1,-151*
COc1ccc(-c2coc3cc(OC(=O)N4CCOCC4)ccc3c2=O)cc1,-67*
O=C(N/N=C/c1c[nH]c2ccccc12)c1sc2ccccc2c1Cl,-69*
CC(C)Oc1ccc(C(=O)Nc2nnc(SCC(=O)N3CCOCC3)s2)cc1,98
Clc1ccc(-n2ncc3c(N4CCCCCC4)ncnc32)cc1,78
CC(=O)N1CCC(=NNc2nc3ccccc3[nH]2)CC1,-66*
CCCn1ncc2c(Nc3ccc(C)c(C)c3)ncnc21,-92*
O=C(Nc1ccc2c(c1)OCCO2)c1cccc2nc3ccccc3nc12,60
CCC(=O)Nc1ccc(Cl)c(NC(=S)NC(=O)c2cc3ccccc3o2)c1,-95*
COc1cccc(NC(=O)CC(=O)c2ccc([N+](=O)[O-])cc2)c1,-115*
Cc1ncoc1C(=O)Nc1ccc2c(c1)OCCO2,-63*
SMILES,aSyn UTR act
COc1cccc(C(=O)Nc2ccc(F)cc2F)c1,-114*
COC(=O)c1ccc(NC(=O)Nc2cccc(F)c2)cc1,-206*
COc1ccccc1CCc1nnc(CCC(=O)N(C)Cc2cccc3cnccc23)o1,-131*
O=C(Nc1ccc2oc(-c3ccccc3)nc2c1)c1ccco1,-156*
O=C(N/N=C/c1cc(Br)ccc1O)c1ccccc1Cl,67
CCCc1nc(Nc2nc3ccccc3o2)nc(C)c1C(=O)OCC,-80*
COc1ccc(C(=O)Nc2sc3c(c2C(=O)O)CC(C)(C)OC3)cc1,63
O=c1c(-c2ccccc2)n[nH]c2ccccc12,-87*
CCOC(=O)c1sc(NNC(=O)c2ccc(F)cc2)nc1C,-76*
Cc1cccc(NCc2ccc(N(C)C)cc2)n1,-72*
O=C(N/N=C/c1ccc(O)c2ncccc12)c1cccc(Br)c1,67
NNC(=O)c1cccc(COc2ccccc2Br)c1,-72*
CC(/C=C/c1ccc2c(c1)OCO2)=N/NC(=O)CNc1ccc(C)cc1,-62*
CC(C)C(=O)NC(c1ccc(Cl)cc1Cl)c1ccc2cccnc2c1O (stereo not given),92
CCOc1ccc2nc(/N=C/c3c(C)[nH]n(-c4ccccc4)c3=O)sc2c1,-144*
O=C(Cn1cnc2ccccc2c1=O)c1ccc2ccccc2c1,-140*
Cc1nc2cc(NC(=O)C3COc4ccccc4O3)ccc2s1 (stereo not given),-141*
Cc1ccccc1OCCCn1c(=O)sc2ccccc21,-130*
COC(=O)c1sccc1-c1ccc(C(=O)Nc2cccnc2)o1,-76*
Cc1ccc(C(=O)c2cccc(N)c2)cc1C,82
COc1ccc(C(=O)Nc2cc3c(cc2Cl)OCCCO3)cc1,-148*
O=c1oc2cc(OCc3c(F)cccc3Cl)ccc2cc1-c1ccccn1,-107*
CCCCCCCCCCOC(=O)Cn1c(COc2ccc(Cl)cc2)[n+](C)c2ccccc21,83
O=C(Nc1ccc2c(c1)Cc1ccccc1-2)c1ccncc1,-134*
COCCn1c(C)cc(/C=C2/NC(=O)N(c3cccc(Cl)c3)C2=O)c1C,-133*
SMILES,aSyn UTR act
CCc1ccc2c(c1)C(=O)c1ccccc1C2=O,-199*
O=C(N/N=C/c1cccnc1)c1cc(Br)ccc1O,-125*
O=C(COc1ccccc1Cl)Nc1cc(Cl)ccc1O,-185*
CCOC(=O)c1sc(NC(=O)c2sccc2C)cc1C,-82*
Cc1ccc(-n2nc(C)c3c(C)cc(=O)[nH]c32)cc1,-69*
CCc1ccc(Nc2n[n+](-c3ccccc3)c(-c3ccc(OCc4ccccc4)cc3)s2)cc1,-62*
Cc1ccc(NC(=O)CNCc2ccccc2)c(Br)c1,-68*
Cn1sc(NC(=O)c2cccc(Cl)c2)nc1=O,-118*
Fc1cc2[nH]c(=S)[nH]c2cc1Cl,42
Cc1cc(C)nc(NC(=S)Nc2ccccc2)n1,-84*
